Results as given in PubChem BioAssay (Tox21).
Records with an inconclusive call do not appear. Activity calls are given as the source filed them. Calls come from the whole dose curve.

Legend:
[1] = target: Acetylcholinesterase (Homo sapiens) (UniProt P22303); test: Acetylcholinesterase (AChE) small molecule antagonists: colormetric cell-based qHTS assay (AID 1347395); note: nearly all actives have a fitted effect of over 30% in size; note: potency is the fitted concentration of half-maximal effect
In short: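 Quantitative HTS in attached SH-SY5Y cells: 30 min compound exposure, then 90 min with acetylthiocholine and DTNB at 37 C; colour from thiocholine reports AChE activity.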

[2] = target: Acetylcholinesterase (Homo sapiens) (UniProt P22303); test: Acetylcholinesterase (AChE) small molecule antagonists: enzyme-based qHTS assay (AID 1347397); conditions: Potency: AChE enzyme activity inhibition; outcome: AChE enzyme activity inhibition; note: nearly all actives have a fitted effect of over 55% in size
In short: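 Tox21 library chemicals are tested in qHTS format against recombinant human AChE. The enzyme, dispensed at 50 mU/mL, sits with compound for 30 min at room temperature. A DTNB–acetylthiocholine cocktail follows, and colour is read after 10 min.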

[3] = target: Acetylcholinesterase (Homo sapiens) (UniProt P22303); test: Acetylcholinesterase (AChE) small molecule antagonists: fluorescence cell-based qHTS assay (AID 1347398); conditions: Potency: AChE activity; outcome: AChE activity; note: nearly all actives have a fitted effect of over 50% in size
In short: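 Cellular AChE inhibition: SH-SY5Y cells treated with test chemical for 30 min at 37 C, then acetylthiocholine hydrolysis followed over 40 min at room temperature via thiocholine-reactive Thiolite Green fluorescence (490/520 nm).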

[4] = target: Acetylcholinesterase (Homo sapiens) (UniProt P22303); test: Acetylcholinesterase (AChE) small molecule antagonists: enzyme-based qHTS assay with human liver microsomes (AID 1347399); conditions: Potency: qHTS inhibition; outcome: qHTS inhibition; note: nearly all actives have a fitted effect of over 60% in size
In short: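 Recombinant human AChE (50 mU/mL in the enzyme mix) and human liver microsomes (0.25 mg/mL final) were preincubated with compound and NADPH (0.25 mg/mL final) for 30 min at 37 C. Acetylthiocholine/DTNB was then added; thiocholine was read colorimetrically after 10 min at room temperature.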
% is set by controls: 0 for no effect and ±100 for the full control effect.

Sequence of Acetylcholinesterase (Homo sapiens) (P22303 whole entry, looked up): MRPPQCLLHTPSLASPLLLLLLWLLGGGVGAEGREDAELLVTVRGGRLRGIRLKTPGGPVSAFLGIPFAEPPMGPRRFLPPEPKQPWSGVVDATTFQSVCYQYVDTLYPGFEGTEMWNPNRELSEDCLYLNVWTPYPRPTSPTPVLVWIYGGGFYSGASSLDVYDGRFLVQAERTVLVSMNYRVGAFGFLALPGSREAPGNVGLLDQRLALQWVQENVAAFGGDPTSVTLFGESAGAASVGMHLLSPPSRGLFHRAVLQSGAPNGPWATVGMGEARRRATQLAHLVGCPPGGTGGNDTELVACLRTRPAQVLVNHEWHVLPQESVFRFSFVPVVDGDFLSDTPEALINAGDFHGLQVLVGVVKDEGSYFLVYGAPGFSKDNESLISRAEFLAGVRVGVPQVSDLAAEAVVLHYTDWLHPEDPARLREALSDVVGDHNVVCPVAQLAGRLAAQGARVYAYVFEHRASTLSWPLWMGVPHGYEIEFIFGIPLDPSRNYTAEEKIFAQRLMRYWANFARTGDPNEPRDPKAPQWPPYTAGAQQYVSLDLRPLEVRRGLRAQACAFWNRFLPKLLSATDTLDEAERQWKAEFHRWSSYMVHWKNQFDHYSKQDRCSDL

Cc1onc(-c2c(Cl)cccc2Cl)c1C(=O)N[C@@H]1C(=O)N2[C@@H]1SC(C)(C)[C@@H]2C(=O)O
inactive: Potency [1] | Potency [2] | Potency [3]

CC(C)(O)CCCC1=CCC(C=O)CC1 (configuration not stated)
inactive: Potency [1] | Potency [2] | Potency [3]

CCCCOc1cc(C(=O)OCCN(CC)CC)ccc1N
inactive: Potency [1] | Potency [2]

OC/C=C/CO
inactive: Potency [2] | Potency [3]
active: Potency [1] 35.5 µM

Clc1cc(Cl)cc(Cl)c1
inactive: Potency [1] | Potency [2] | Potency [3]

C[C@H](CCC(=O)NCC(=O)O)[C@H]1CC[C@H]2[C@@H]3[C@H](O)C[C@@H]4C[C@H](O)CC[C@]4(C)[C@H]3C[C@H](O)[C@]12C
inactive: Potency [1] | Potency [2] | Potency [3]

C/C(=C\C(C)CC(C)CC(C)C)C1CC(=O)OC1=O (configuration not stated)
inactive: Potency [1] | Potency [2] | Potency [3] | Potency [4]

CCC(C)c1ccccc1 (configuration not stated)
inactive: Potency [1] | Potency [2] | Potency [3]

CC(C(O)c1ccc(O)cc1)N1CCC(Cc2ccccc2)CC1 (configuration not stated)
inactive: Potency [1] | Potency [2]

Cc1c(N)cccc1Cl
inactive: Potency [1] | Potency [2]

C/C=C/C(=O)CC
inactive: activity, negative = inhibition [1] 0.402% [at 23.6 µM] | activity change, negative = inhibition [2] 0.0718% [at 23.6 µM] | activity change, negative = inhibition [3] -7.93% [at 23.8 µM]

OCCCC1CCCCC1
inactive: Potency [1] | Potency [2] | Potency [3]

c1ccc2c(c1)ccc1c3ccccc3ccc21
inactive: Potency [1] | Potency [2] | Potency [3]

NS(=O)(=O)c1cc(C2(O)NC(=O)c3ccccc32)ccc1Cl (configuration not stated)
inactive: Potency [1] | Potency [2] | Potency [3]

BrC/C=C/CBr
inactive: activity, negative = inhibition [1] 1.18% [at 23.6 µM] | activity change, negative = inhibition [2] 2.59% [at 23.6 µM] | activity change, negative = inhibition [3] 7.15% [at 23.8 µM] | activity change, negative = inhibition [4] -2.1% [at 23.6 µM]

CC(C)OC(=O)c1ccccc1C(=O)OC(C)C
inactive: Potency [1] | Potency [2] | Potency [3] | Potency [4]

CC/C=C/CCCCCCCCCCOC(C)=O
inactive: Potency [1] | Potency [2]

O=S(=O)(c1ccccc1)c1ccc(Cl)cc1
inactive: Potency [1] | Potency [2] | Potency [3]

CC1CNCC(C)O1 (configuration not stated)
inactive: Potency [1] | Potency [2] | Potency [3]

COC(=O)C1=C(C)NC(C)=C(C(=O)OC(C)C)C1c1cccc2nonc12 (configuration not stated)
inactive: Potency [1] | Potency [2] | Potency [3]

Cc1c(C(=O)NN2CCCCC2)nn(-c2ccc(Cl)cc2Cl)c1-c1ccc(Cl)cc1
inactive: Potency [1] | Potency [2] | Potency [3]

CCCCCO
inactive: Potency [1] | Potency [2] | Potency [3]

N#Cc1ccc(C(c2ccc(C#N)cc2)n2cncn2)cc1
inactive: Potency [1] | Potency [2] | Potency [3] | Potency [4]

C[Si]1(C)O[Si](C)(C)O[Si](C)(C)O1
inactive: Potency [1] | Potency [2] | Potency [3] | Potency [4]

CCOC(=O)CC(C)C
inactive: Potency [1] | Potency [2] | Potency [3] | Potency [4]

O=Cc1cccc(Br)c1
inactive: Potency [1] | Potency [2] | Potency [3] | Potency [4]

COc1ccc(C(=O)c2ccc(OC)cc2O)c(O)c1
inactive: Potency [1] | Potency [2] | Potency [3] | Potency [4]

Cc1ccc(C(C)NC(=O)[C@@H](NC(=O)OC(C)C)C(C)C)cc1 (some centres not stated)
inactive: Potency [1] | Potency [2] | Potency [3] | Potency [4]

NC(=O)Nc1ccc(Cl)cc1
inactive: Potency [1] | Potency [2] | Potency [3] | Potency [4]

O=C(O)Cc1ccc(CCNS(=O)(=O)c2ccc(Cl)cc2)cc1
inactive: Potency [1] | Potency [2] | Potency [3] | Potency [4]

CC(=O)c1cnccn1
inactive: Potency [1] | Potency [2] | Potency [3] | Potency [4]

CCOc1ccc(O)cc1
inactive: Potency [1] | Potency [2] | Potency [3] | Potency [4]

COc1ccc(-c2cc(=S)ss2)cc1
inactive: Potency [1] | Potency [2] | Potency [3] | Potency [4]

O=C(O)C1CCC1
inactive: Potency [1] | Potency [2] | Potency [3] | Potency [4]

CCOC(=O)[C@H](CCc1ccccc1)N[C@H]1CS[C@H](c2cccs2)CN(CC(=O)O)C1=O
inactive: Potency [1] | Potency [2] | Potency [3] | Potency [4]

O=CN1CCCCC1
inactive: Potency [1] | Potency [2] | Potency [3] | Potency [4]

O=C(O)[C@@H]1CSCN1
inactive: Potency [1] | Potency [2] | Potency [3] | Potency [4]

CC1(C)CCC[C@]2(C)[C@H]3CCO[C@]3(C)CC[C@@H]12
inactive: Potency [1] | Potency [2] | Potency [3] | Potency [4]

Sc1nc2ccccc2s1
inactive: Potency [1] | Potency [2] | Potency [3] | Potency [4]

CCCCCCOC(=O)c1ccccc1O
inactive: Potency [1] | Potency [2] | Potency [3] | Potency [4]

O=c1[nH]c(=O)n([C@H]2C[C@H](O)[C@@H](CO)O2)cc1I
inactive: Potency [1] | Potency [2] | Potency [3] | Potency [4]

CNCCS(=O)(=O)O
inactive: Potency [1] | Potency [2] | Potency [3] | Potency [4]

Cc1onc(-c2ccccc2)c1-c1ccc(S(N)(=O)=O)cc1
inactive: Potency [1] | Potency [2] | Potency [3] | Potency [4]

OC(CN1CCC(Cc2ccc(F)cc2)CC1)c1ccc(Cl)cc1 (configuration not stated)
inactive: Potency [1] | Potency [2] | Potency [3] | Potency [4]

C#C[C@]1(OC(C)=O)CC[C@H]2[C@@H]3CCC4=C[C@@H](OC(C)=O)CC[C@@H]4[C@H]3CC[C@@]21C
inactive: Potency [1] | Potency [2] | Potency [3] | Potency [4]
